Reference: PubChem BioAssay
“And” between values parts separate entries of the source, which are not always exact repeats. Equal values may be shown once. The source made the active and inactive calls.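 Rule for the calls, unless noted: active = compounds that lower viability of the colon cancer cells in the luminescence readout, with no numeric limit stated; inactive = the rest.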

How the values were obtained:
[1] = stimulators of nuclear beta-catenin in C2C12, primary screen, imaging, WNT3A-conditioned medium, mouse C2C12, NPC library (AID 1117326; in the data active = nuclear beta-catenin stimulation mostly above about 4.2%, no sharp cut-off; inactive = mostly below about 10%); conditions: stronger effect = higher value
[2] = stimulators of insulin release from INS-1E, primary screen, cell-based, 5 mM glucose, NPC library (AID 1117329;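 active = compound raises insulin release from rat beta cells at 5 mM glucose, no numeric limit stated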); conditions: rat INS-1E insulin secretion, at 10 µM, stronger effect = higher value
[3] = growth inhibition of GSK3B-pretreated HCT116 cells – cell-based, CellTiter-Glo, 0.2 to 20 µM (AID 1117336;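 active = compounds lowering colon cancer cell viability after pretreatment blocking the GSK3B kinase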); conditions: HCT116 viability after GSK3B inhibitor, at 20 µM, stronger effect = higher value
[4] = inhibition of endothelial tube formation, primary screen, imaging, VEGF stimulated, CD31 staining, tube area, NPC library (AID 1117340;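 active = compound that reduces growth-factor-driven endothelial tube area in a mixed cell culture, no cutoff stated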); conditions: VEGF-stimulated ADSC/ECFC co-culture, at 10 µM, stronger effect = higher value
[5] = glucagon-like peptide 1 release enhancers, primary assay, NCI-H716 cell line, NPC library (AID 1117341;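 active = compound raises GLP1 secretion from the human gut endocrine cells, with no numeric limit stated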); conditions: NCI-H716 cells, at 10 µM, stronger effect = higher value
[6] = HCT116 colon cancer cell growth inhibition, primary screen, CellTiter-Glo luminescence, NPC library (AID 1117342;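 active = compounds that lower survival of HCT116 colon cancer cells in the luminescence readout, no numeric limit stated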); conditions: at 20 µM (top of the series)
[7] = CellTiter-Glo luminescent readout of SW480 viability loss, NPC library primary (AID 1117343); conditions: CellTiter-Glo luminescence; at 20 µM (top of the series)
[8] = decreased DLD-1 cellular survival, CellTiter-Glo luminescent readout, NPC compound collection, primary HTS (AID 1117346;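 active = compounds that lower survival of DLD-1 colon cancer cells in the luminescence readout, no cutoff given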); conditions: DLD-1 viability, CellTiter-Glo luminescence; at 20 µM (top of the series)
[9] = biological target: 6-phosphogluconate dehydrogenase, decarboxylating (Homo sapiens) (UniProt P52209); experiment: 6PGD enzyme inhibitors, primary screen, biochemical, human, recombinant enzyme, NADPH absorbance (AID 1159550;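 active = at least 20% inhibition of 6-phosphogluconate dehydrogenase activity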); conditions: recombinant 6PGD, NADPH absorbance 341 nm; at 10 µM; stronger effect = higher value
Sequence of 6-phosphogluconate dehydrogenase, decarboxylating (Homo sapiens) (P52209 whole entry, looked up): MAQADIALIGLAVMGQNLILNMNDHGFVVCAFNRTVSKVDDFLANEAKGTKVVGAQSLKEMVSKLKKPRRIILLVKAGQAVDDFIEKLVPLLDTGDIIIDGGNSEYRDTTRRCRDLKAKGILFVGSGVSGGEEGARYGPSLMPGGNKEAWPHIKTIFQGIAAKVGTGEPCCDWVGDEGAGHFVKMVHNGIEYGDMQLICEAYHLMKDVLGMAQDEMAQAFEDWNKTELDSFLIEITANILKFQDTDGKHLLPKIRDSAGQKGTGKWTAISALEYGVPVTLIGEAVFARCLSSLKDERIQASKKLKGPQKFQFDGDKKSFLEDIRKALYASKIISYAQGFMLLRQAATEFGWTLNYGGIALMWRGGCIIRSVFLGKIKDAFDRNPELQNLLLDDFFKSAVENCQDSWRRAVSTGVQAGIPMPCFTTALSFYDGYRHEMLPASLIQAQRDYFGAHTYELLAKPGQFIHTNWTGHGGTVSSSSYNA

[10] = differential killing of epithelial or mesenchymal cells, primary screen, imaging, PC-3E GFP, TEM4-18 mCherry, co-culture (AID 1345086;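 active = compounds killing one labelled cell type while sparing the other, by normalised counts and ratio limits, not self-fluorescent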;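 for all read-outs here: cells exposed to compound for 72 h before imaging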;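 for red/green cell ratio (normalised): normalised mesenchymal count divided by normalised epithelial count so high means epithelial killing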); conditions: imaging cell counts, at 1 µM; for red/green cell ratio (normalised): actives lie on both sides, counts scaled to control wells, 1 = unselective
[11] = survival rescue of mitochondrial mutant cells in low glucose, primary screen, MELAS cybrids, Rieske KO mouse fibroblasts, CellTiter-Glo (AID 1508586;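 active = mean z-score across replicates of 1.96 or higher in either the MELAS or the Rieske mutant cell line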;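 note: z relative to plate mean and SD of compound and empty wells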)
[12] = biological target: NAD(+) hydrolase SARM1 (Homo sapiens) (UniProt Q6SZW1); experiment: SARM1 TIR NADase inhibitors, cell lysate, NAD-Glo luminescence (AID 1508614;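 active = compound whose remaining NAD level is above about 45 nM, limit read from the data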;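 note: higher remaining NAD means stronger inhibition of SARM1 NADase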); conditions: SAM-TIR HEK293T lysate NADase, at 1 µM, stronger effect = higher value
Sequence of NAD(+) hydrolase SARM1 (Homo sapiens) (Q6SZW1 whole entry, looked up, the tested form may be a part): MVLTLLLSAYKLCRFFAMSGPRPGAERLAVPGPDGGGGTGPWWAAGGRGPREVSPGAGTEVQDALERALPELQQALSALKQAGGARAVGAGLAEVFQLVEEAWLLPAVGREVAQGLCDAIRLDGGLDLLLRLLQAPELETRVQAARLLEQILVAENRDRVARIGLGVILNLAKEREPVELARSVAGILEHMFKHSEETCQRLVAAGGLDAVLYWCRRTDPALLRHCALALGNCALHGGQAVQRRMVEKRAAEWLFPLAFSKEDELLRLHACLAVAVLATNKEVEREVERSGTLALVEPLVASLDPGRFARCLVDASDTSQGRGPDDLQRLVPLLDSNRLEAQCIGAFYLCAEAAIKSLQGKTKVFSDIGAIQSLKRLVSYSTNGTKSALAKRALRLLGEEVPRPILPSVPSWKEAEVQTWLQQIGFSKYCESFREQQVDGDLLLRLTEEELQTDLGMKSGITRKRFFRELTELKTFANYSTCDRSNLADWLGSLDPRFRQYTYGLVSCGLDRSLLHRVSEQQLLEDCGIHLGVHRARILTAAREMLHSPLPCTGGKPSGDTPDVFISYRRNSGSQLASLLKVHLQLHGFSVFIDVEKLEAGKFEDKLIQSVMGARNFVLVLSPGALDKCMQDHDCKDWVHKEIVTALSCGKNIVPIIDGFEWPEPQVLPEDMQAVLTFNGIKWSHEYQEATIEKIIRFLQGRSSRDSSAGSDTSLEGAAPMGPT

[13] = biological target: Mitogen-activated protein kinase 7 (Homo sapiens) (UniProt Q13164); experiment: ERK5 transactivation activators in reporter cells, primary screen, cell-based, HTS (AID 1508626;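 active = luciferase signal above three times the same-plate solvent-only control wells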;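 note: luciferase driven by Gal4-ERK5 fusion binding five Gal4 sites before minimal TATA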); conditions: HeLa Gal4-ERK5 transactivation, 18 h, at 5 µM, stronger effect = higher value
Sequence of Mitogen-activated protein kinase 7 (Homo sapiens) (Q13164 whole entry, looked up, the tested form may be a part): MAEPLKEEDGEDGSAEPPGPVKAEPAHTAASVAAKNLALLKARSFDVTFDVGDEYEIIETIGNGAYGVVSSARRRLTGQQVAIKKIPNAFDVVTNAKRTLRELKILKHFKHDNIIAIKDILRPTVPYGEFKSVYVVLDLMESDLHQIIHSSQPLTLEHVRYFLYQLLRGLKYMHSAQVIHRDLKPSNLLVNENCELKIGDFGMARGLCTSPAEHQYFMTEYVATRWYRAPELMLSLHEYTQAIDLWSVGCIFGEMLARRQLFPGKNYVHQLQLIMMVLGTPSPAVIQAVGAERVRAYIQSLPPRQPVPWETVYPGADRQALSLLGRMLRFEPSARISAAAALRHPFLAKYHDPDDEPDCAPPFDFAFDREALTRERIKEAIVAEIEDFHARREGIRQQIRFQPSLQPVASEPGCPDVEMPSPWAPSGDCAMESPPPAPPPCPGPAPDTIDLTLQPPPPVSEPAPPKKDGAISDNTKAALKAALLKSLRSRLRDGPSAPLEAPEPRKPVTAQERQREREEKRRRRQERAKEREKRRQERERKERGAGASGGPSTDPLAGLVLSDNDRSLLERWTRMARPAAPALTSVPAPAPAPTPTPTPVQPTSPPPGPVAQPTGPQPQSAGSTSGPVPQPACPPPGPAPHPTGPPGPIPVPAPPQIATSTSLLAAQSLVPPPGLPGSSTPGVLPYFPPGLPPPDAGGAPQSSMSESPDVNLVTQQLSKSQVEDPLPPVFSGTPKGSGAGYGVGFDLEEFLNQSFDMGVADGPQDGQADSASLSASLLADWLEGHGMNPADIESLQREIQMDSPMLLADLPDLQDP

[14] = polyglutamine-triggered caspase-3 activation inhibitors, cell-based (AID 1583); conditions: polyglutamine-induced caspase-3 activation, cell assay; stronger effect = higher value;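 tested at 10 µM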
[15] = suppressors of polyQ aggregation in yeast, 75Q-TubU reporter (AID 1593); conditions: Yeast 75Q polyglutamine aggregation reporter
[16] = inhibitors of mitochondrial cytochrome c release, biochemical, purified mitochondria (AID 1603); conditions: stronger effect = lower value;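 note: mouse liver mitochondria challenged with calcium chloride; signal normalized to the plate average as 100%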
[17] = inhibitors of polyQ protein aggregation (AID 1604); conditions: polyglutamine-induced protein aggregation inhibition assay; stronger effect = higher value; tested at 2.5 µM
[18] = enhancers of glutamate uptake in motor neurons, MN-1 cell line (AID 1612); conditions: MN-1 motor neuron cells, stronger effect = higher value;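 note: tested at 1 µM final; 0% = mean of DMSO vehicle wells on each plate; positive means more glutamate uptake than control and negative means less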
[19] = suppressors of polyglutamine aggregation in yeast, 75Q-TubH (AID 1616); conditions: S. cerevisiae 75Q-TubH polyglutamine aggregation suppression; stronger effect = higher value
[20] = ICB984 medulloblastoma cell growth inhibition, synergistic combos for chromothripsis tumors, cisplatin or BGB combos (AID 1671451; call rule not given here;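 note: cells exposed for 96 hours before readout; 0% = vehicle DMSO and 100% = killing by high DMSO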); conditions: ICB984 medulloblastoma cells, drug combinations, stronger effect = higher value
[21] = measured here: epithelial PC-3E GFP cell survival
[22] = measured here: mesenchymal TEM4-18 mCherry cell survival
[23] = MELAS cybrid survival, CellTiter-Glo 48 h, stronger effect = higher value
[24] = Rieske KO mouse fibroblast survival, CellTiter-Glo 72 h

In the case of `CCC(C)(C)C(=O)O[C@H]1C[C@@H](C)C=C2C=C[C@H](C)[C@H](CC[C@@H]3C[C@@H](O)CC(=O)O3)[C@H]21`, the nuclear beta-catenin stimulation ([1]; at 10 µM) is reported as 15.9% (inactive), the nuclear beta-catenin stimulation ([1]; stimulation, at 2 µM) is reported as 7.6% and the insulin secretion stimulation [2] is reported as 13.1% (inactive). For the same molecule, the viability decrease [3] was 95.1% (active), the tube area decrease [4] was 91% (active) and the GLP1 secretion stimulation [5] was 28% (active). The inhibition of viability [6] was 86% (active), the viability decrease (inhibition) [7] was 119% (active) and the viability decrease (inhibition) [8] was 77.8% (active). The inhibition [9] was 2.59% (inactive), the red/green cell ratio (normalised) [10] was 0.86 (inactive) and the normalised cell number [10, 21] was 0.75. The normalised cell number [10, 22] was 0.65, the z-score [11, 23] was -2.63 (inactive) and -1.16 (inactive) and the z-score [11, 24] was -0.283 and -0.755. The remaining NAD [12] was 10 nM (inactive) and the luciferase signal [13] was 220 AU (inactive).
In the case of `NC(N)=NN=C(/C=C/c1ccc([N+](=O)[O-])o1)/C=C/c1ccc([N+](=O)[O-])o1`, the nuclear beta-catenin stimulation ([1]; at 10 µM) is reported as -3% (active), the nuclear beta-catenin stimulation ([1]; stimulation, at 2 µM) is reported as 56.2% and the insulin secretion stimulation [2] is reported as 6% (inactive). For the same molecule, the viability decrease [3] was 99.3% (active), the tube area decrease [4] was 38.8% (active) and the GLP1 secretion stimulation [5] was -3% (inactive). The inhibition of viability [6] was 99.5% (active), the viability decrease (inhibition) [7] was 102% (active) and the viability decrease (inhibition) [8] was 96% (active).
For `Nc1nc2c(ncn2COCCO)c(=O)[nH]1`, the inhibition [14] was 6.39%, the score [15] was 1.1 and the cytochrome c release ratio [16] was 1.05. It also gave an inhibition of aggregation [17] of 51.5%, a glutamate uptake change [18] of 13.5% and an aggregation suppression score [19] of 1.27. For the same molecule, the nuclear beta-catenin stimulation ([1]; at 10 µM) was 3% (inactive), the nuclear beta-catenin stimulation ([1]; stimulation, at 2 µM) was -1% and the insulin secretion stimulation [2] was 0.5% (inactive). For the same molecule, the viability decrease [3] was -0.3% (inactive), the tube area decrease [4] was 8.6% (inactive) and the GLP1 secretion stimulation [5] was -0.5% (inactive). For the same molecule, the inhibition of viability [6] was -3.47% (inactive), the viability decrease (inhibition) [7] was 23.2% (inactive) and the viability decrease (inhibition) [8] was -16.2% (inactive). The inhibition [9] was 18.2% (inactive), the red/green cell ratio (normalised) [10] was 1.25 (inactive) and the normalised cell number [10, 21] was 1.01. For the same molecule, the normalised cell number [10, 22] was 1.26, the z-score [11, 23] was -0.252 (inactive) and -0.378 (inactive) and 0.479 and the z-score [11, 24] was 0.554 and 0.269 and 2.37. The remaining NAD [12] was 10 nM (inactive), the luciferase signal [13] was 40 AU (inactive) and the inhibition ([20]; BGB IC20 combo, at 0.005 µM) was 14.3% and 0.139%. The inhibition ([20]; BGB IC40 combo, at 0.005 µM) was -30.6% and -19%, the inhibition ([20]; BGB IC40 combo, at 0.05 µM) was -33.3% and -34.4% and the inhibition ([20]; at 0.5 µM) was -25.4% (inactive) and -25.1% (inactive). For the same molecule, the inhibition ([20]; cisplatin combo, at 0.05 µM) was -37% and -39.3%, the inhibition ([20]; cisplatin combo, at 0.5 µM) was -27.7% and -16.9% and the inhibition ([20]; cisplatin combo, at 5 µM) was -26.2% and -27.5%. The inhibition ([20]; measured here: 5 uM single agent, at 5 µM) was -25.9% and 2.01%.
For `C[C@H]1C[C@H](O)c2ccsc2S1(=O)=O`, the nuclear beta-catenin stimulation ([1]; at 10 µM) was 0.6% (inactive), the nuclear beta-catenin stimulation ([1]; stimulation, at 2 µM) was 2.7% and the insulin secretion stimulation [2] was -0.8% (inactive). The viability decrease [3] was -1.3% (inactive), the tube area decrease [4] was 1.2% (inactive) and the GLP1 secretion stimulation [5] was 1% (inactive). For the same molecule, the inhibition of viability [6] was 4.1% (active), the viability decrease (inhibition) [7] was -6.2% (inactive) and the viability decrease (inhibition) [8] was -4% (inactive).
With `COc1ccc(S(=O)(=O)Nc2nnc(CC(C)C)s2)cc1` the nuclear beta-catenin stimulation ([1]; at 10 µM) was -0.3% (inactive), the nuclear beta-catenin stimulation ([1]; stimulation, at 2 µM) was -0.5% and the insulin secretion stimulation [2] was 5.1% (inactive). For the same molecule, the viability decrease [3] was -9.2% (inactive), the tube area decrease [4] was -5.8% (inactive) and the GLP1 secretion stimulation [5] was -1.9% (inactive). The inhibition of viability [6] was -18.3% (inactive), the viability decrease (inhibition) [7] was 13.7% (inactive) and the viability decrease (inhibition) [8] was -19.8% (inactive).
For `COc1ccc2cc(Br)ccc2c1`, the nuclear beta-catenin stimulation ([1]; at 10 µM) was -0.6% (inactive), the nuclear beta-catenin stimulation ([1]; stimulation, at 2 µM) was -0.3% and the insulin secretion stimulation [2] was 0.9% (inactive). The viability decrease [3] was -1.1% (inactive), the tube area decrease [4] was 3.3% (inactive) and the GLP1 secretion stimulation [5] was -5% (inactive). The inhibition of viability [6] was -2.2% (inactive), the viability decrease (inhibition) [7] was -5.1% (inactive) and the viability decrease (inhibition) [8] was -6% (inactive).
For `Cc1coc2ccccc2c1=O`, the nuclear beta-catenin stimulation ([1]; at 10 µM) was 1.5% (inactive), the nuclear beta-catenin stimulation ([1]; stimulation, at 2 µM) was 2.3% and the insulin secretion stimulation [2] was -2.4% (inactive). The viability decrease [3] was 2.8% (inactive), the tube area decrease [4] was 13.7% (inactive) and the GLP1 secretion stimulation [5] was 3.1% (inactive). For the same molecule, the inhibition of viability [6] was -12.2% (inactive), the viability decrease (inhibition) [7] was 24.7% (inactive) and the viability decrease (inhibition) [8] was -7.5% (inactive). The inhibition [9] was 1.24% (inactive).
For `CCc1oc2ccccc2c1C(=O)c1cc(I)c(O)c(I)c1`, the nuclear beta-catenin stimulation ([1]; at 10 µM) was 4.9% (inactive), the nuclear beta-catenin stimulation ([1]; stimulation, at 2 µM) was 0.4% and the insulin secretion stimulation [2] was -1.6% (inactive). The viability decrease [3] was 98.7% (active), the tube area decrease [4] was 108% (active) and the GLP1 secretion stimulation [5] was -3.6% (inactive). The inhibition of viability [6] was 99% (active), the viability decrease (inhibition) [7] was 101% (active) and the viability decrease (inhibition) [8] was 102% (active).
